# Where “and” joins values, the source holds several entries; their conditions need not be identical. Identical values can stand only once. Inconclusive results are not listed. Entries that show only a call come without a potency. Where a structure was tested more than once in an assay, its records may differ in their call. Calls of active or inactive are those of the source. Unless noted, the call rests on the fitted dose curve; in most records, active means well fitted curve in the direction sought with a large enough effect; inconclusive means small, poorly fitted or top-dose-only effect, or another doubt; inactive means no such curve, though single readings can be large; an effect the other way counts as inactive or inconclusive.
# Key:
# [1] = Identifying Small Molecule Inhibitors of Pancreatic Cancer Stem Cells (A278, Adherent) (AID 1259361);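 further: viability read after 48 h compound exposure; nearly all actives have a fitted effect of over 35% in size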
# Method in brief: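 Spheroids grown 14 days in stem cell media on hydrogel-coated nonadherent plates; 2D lines seeded directly. Compounds added after 4 h attachment, 48 h at 37C, 5% CO2; CellTiter-Glo luminescence normalized to DMSO (no inhibition) and no-cell wells (full inhibition).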
# [2] = P-glycoprotein substrates identified in KB-8-5-11 adenocarcinoma cell line, qHTS therapeutic library screen (AID 1346987); further: nearly all actives have a fitted effect of over 65% in size; further: potency means the concentration at half of the fitted maximal effect
# Method in brief: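 Steps: plate 500 KB-8-5-11 cells/well in DMEM + 10% FCS (colchicine removed); pin compounds in dose-response; incubate 72 h, 37 degree C, 5% CO2; add CellTiter-Glo, 5 min; read luminescence.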
# [3] = NS1 protein of Zika virus - qHTS assay to identify small molecule inhibitors in human HEK 293 cells (AID 1347053); further: series mostly up to about 46 µM; nearly all actives have a fitted effect of over 55% in size
# Method in brief: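 Following 20 h seeding, HEK 293 cells took compound, then 1 h later ZIKV MR766 (MOI = 0.5). Incubation ran 24 h at 37 C before TR-FRET detection of NS1; a drop in signal indicates inhibition.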
# [4] = P-glycoprotein substrates identified in KB-3-1 adenocarcinoma cell line, qHTS therapeutic library screen (AID 1346986); further: nearly all actives have a fitted effect of over 60% in size
# Method in brief: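 KB-3-1 parental and colchicine-selected P-gp-overexpressing KB-8-5-11 cells (colchicine omitted during assay), 500 cells/well, dosed in dose-response for 72 h at 37 °C; CellTiter-Glo luminescence. Cytotoxic: curve class -1.1 to -2.4, max response >50%, AC50 < 10 uM.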
# [5] = Natriuretic polypeptide receptor (hNpr1) antagonism - Pilot counterscreen GloSensor control cell line (AID 1347045; calls by dose curve; further: series mostly up to about 38 µM)
# Method in brief: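 Luminescence was read before and 20 min after adding 50 uM SNP, which stimulates soluble guanylyl cyclase. The HEK293 cells expressing the GloSensor cGMP sensor had been preloaded with 2% reagent for 2 h and treated with compound.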
# [6] = molecular target: Atrial natriuretic peptide receptor 1 (Homo sapiens) (UniProt P16066); experiment: Natriuretic polypeptide receptor (hNpr1) antagonism - Pilot screen (AID 1347049; calls by dose curve;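 further: agonist-evoked cGMP luminescence read 20 min after hNppA addition; series mostly up to about 58 µM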)
# Method in brief: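 HEK293 cells expressing hNpr1 and GloSensor cGMP luciferase, 1500/well, loaded with 2% GloSensor reagent 2 h, compound 30 min at room temperature; luminescence read before and 20 min after 0.1 nM hNppA stimulation.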
# [7] = molecular target: Atrial natriuretic peptide receptor 2 (Homo sapiens) (UniProt P20594); experiment: Natriuretic polypeptide receptor (hNpr2) antagonism - Pilot subtype selectivity assay (AID 1347050; calls by dose curve)
# Method in brief: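 HEK293 cells expressing hNpr2 and a GloSensor cGMP luciferase sensor, 1500/well, preloaded 2 h with 2% GloSensor reagent, compound 30 min, then 1 nM hNppC for 20 min. Antagonism from luminescence after versus baseline pre-read; LOPAC in 1:5 titrations.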
# [8] = molecular target: T1, Tyrosine-protein phosphatase non-receptor type substrate 1 (Homo sapiens) + Leukocyte surface antigen CD47 (Homo sapiens) (UniProt P78324+Q08722); experiment: CD47-SIRPalpha protein protein interaction - HTRF assay qHTS validation (AID 1347058; active means well fitted curve in the direction sought with a large enough effect in the signal ratio, not every such curve was filed as active; the % refers to the signal ratio;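 further: recombinant soluble extracellular CD47 with His tag and biotinylated SIRPalpha domains; series mostly up to about 38 µM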)
# Method in brief: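 TR-FRET read (Ch1/Ch2 ratio) of soluble extracellular CD47 and Avi-biotinylated SIRPalpha domains in PBS pH 7.4 with 0.05% IGEPAL; 7-point compound titration. Sequential 30 min room-temperature steps; non-biotinylated SIRPalpha as control inhibitor.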
# [9] = molecular target: T1, Tyrosine-protein phosphatase non-receptor type substrate 1 (Homo sapiens) + Leukocyte surface antigen CD47 (Homo sapiens); experiment: CD47-SIRPalpha protein protein interaction - Alpha assay qHTS validation (AID 1347059);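 further: bead proximity luminescence from CD47 binding SIRPalpha after compound preincubation with SIRPalpha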
# Method in brief: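 Biotinylated Avi-tagged SIRPalpha (25 nM) preincubated 30 min with compound, then His-tagged CD47 (12.5 nM) added 30 min; AlphaScreen with Ni-NTA acceptor and streptavidin donor beads. PBS pH 7.4, 0.05% IGEPAL, room temperature; 7-point titrations.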
# Chain of Atrial natriuretic peptide receptor 1 (Homo sapiens) (P16066 whole entry, looked up): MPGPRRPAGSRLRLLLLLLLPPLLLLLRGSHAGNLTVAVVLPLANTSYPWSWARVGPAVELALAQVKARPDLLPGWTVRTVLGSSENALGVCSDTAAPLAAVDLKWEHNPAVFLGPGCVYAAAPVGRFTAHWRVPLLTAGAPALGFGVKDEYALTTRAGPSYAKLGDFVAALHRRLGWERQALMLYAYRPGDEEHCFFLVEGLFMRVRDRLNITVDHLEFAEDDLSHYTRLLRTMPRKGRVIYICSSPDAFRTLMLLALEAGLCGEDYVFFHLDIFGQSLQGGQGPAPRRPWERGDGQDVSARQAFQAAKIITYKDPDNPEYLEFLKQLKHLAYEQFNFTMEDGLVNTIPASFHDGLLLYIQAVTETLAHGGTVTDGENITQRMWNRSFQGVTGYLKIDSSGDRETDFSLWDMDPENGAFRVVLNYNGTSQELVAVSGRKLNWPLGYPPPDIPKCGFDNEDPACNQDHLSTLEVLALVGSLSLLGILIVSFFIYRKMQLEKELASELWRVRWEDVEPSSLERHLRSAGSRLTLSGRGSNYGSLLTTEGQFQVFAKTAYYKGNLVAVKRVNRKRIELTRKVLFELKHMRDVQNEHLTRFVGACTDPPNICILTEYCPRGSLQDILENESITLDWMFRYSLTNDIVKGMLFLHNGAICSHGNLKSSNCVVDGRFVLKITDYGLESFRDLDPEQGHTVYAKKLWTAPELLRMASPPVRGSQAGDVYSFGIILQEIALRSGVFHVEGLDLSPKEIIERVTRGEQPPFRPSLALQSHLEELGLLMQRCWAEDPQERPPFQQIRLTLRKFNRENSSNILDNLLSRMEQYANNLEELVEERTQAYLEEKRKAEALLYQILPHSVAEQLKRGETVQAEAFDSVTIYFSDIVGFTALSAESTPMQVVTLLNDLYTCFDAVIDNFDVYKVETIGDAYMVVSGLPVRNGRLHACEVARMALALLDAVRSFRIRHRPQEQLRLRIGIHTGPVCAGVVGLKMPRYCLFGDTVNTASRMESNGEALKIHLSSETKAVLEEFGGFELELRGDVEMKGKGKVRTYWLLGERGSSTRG
# Chain of Atrial natriuretic peptide receptor 2 (Homo sapiens) (P20594 whole entry, looked up): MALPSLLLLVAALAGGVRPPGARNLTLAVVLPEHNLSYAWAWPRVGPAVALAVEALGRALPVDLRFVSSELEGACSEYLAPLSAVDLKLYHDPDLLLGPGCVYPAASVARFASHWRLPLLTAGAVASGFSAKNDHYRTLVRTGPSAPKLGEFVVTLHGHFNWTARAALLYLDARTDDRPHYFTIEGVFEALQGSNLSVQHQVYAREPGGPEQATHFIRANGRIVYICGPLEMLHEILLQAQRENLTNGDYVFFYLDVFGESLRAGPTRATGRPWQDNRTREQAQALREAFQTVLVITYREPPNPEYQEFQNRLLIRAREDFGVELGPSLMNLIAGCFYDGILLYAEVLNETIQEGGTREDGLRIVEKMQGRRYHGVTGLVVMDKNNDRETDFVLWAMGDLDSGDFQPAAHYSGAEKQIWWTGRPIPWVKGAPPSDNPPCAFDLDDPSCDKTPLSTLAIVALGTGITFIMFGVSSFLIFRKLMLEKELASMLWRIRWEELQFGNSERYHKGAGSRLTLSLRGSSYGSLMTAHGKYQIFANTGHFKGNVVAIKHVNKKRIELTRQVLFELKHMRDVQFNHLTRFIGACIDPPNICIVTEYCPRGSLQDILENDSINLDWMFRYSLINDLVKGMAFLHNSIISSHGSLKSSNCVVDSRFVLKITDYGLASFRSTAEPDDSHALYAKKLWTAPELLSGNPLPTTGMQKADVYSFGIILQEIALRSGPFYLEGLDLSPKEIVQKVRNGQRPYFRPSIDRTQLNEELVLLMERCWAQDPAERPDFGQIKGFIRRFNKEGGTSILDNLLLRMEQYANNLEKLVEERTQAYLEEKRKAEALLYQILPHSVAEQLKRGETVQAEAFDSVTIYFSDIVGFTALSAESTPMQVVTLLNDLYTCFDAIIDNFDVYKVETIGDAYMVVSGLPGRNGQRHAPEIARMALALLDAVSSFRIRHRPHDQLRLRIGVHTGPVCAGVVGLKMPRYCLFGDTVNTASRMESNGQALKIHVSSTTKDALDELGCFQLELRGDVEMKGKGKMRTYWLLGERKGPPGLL
# T1 sequence (P78324 whole entry, looked up, the tested form may be a part): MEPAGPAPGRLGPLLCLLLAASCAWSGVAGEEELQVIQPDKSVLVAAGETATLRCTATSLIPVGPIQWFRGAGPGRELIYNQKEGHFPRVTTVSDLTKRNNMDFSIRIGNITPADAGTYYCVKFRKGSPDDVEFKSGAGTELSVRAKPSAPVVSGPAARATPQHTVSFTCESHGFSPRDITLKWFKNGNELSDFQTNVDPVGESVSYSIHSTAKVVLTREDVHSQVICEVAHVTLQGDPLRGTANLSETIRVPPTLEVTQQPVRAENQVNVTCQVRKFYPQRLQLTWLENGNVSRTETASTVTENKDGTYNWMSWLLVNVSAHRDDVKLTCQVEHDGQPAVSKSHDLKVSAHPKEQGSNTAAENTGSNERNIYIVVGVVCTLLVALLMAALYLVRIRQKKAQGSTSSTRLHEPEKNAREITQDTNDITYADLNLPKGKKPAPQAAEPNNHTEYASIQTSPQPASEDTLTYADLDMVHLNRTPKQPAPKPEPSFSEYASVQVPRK
# T1 sequence (Q08722 whole entry, looked up, the tested form may be a part): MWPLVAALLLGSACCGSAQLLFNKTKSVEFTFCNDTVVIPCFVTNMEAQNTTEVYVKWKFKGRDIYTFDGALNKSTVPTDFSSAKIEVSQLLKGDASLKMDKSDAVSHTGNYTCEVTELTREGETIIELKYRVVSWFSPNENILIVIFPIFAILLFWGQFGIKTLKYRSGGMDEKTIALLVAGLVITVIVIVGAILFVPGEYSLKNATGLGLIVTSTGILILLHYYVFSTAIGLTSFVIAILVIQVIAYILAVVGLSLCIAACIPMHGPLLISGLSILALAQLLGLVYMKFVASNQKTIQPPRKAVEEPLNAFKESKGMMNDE
compound,measurement,setting,value
CN(C)CCN(C)CCc1ccc(Cl)c(Cl)c1,IC50 (viability decrease),[1],inactive
same,Potency,[2],inactive
same,Potency,[3],inactive
Cc1cc(SCc2sc(-c3ccc(C(F)(F)F)c(F)c3)nc2C)ccc1OCC(=O)O,IC50 (viability decrease),[1],inactive
same,Potency,[4],inactive
same,Potency,[2],inactive
same,Potency,[3],inactive
C=C1CC[C@@]2(O)[C@H]3Cc4ccc(O)c5c4[C@@]2(CCN3CC2CC2)[C@H]1O5,Potency,[2],inactive
NCC1(CC(=O)O)CCCCC1,Potency,[2],inactive
same,Potency,[5],inactive
same,Potency,[6],inactive
same,Potency,[7],inactive
same,Potency,[3],inactive
same,outcome,[8],inactive
same,outcome,[9],inactive
Cc1ncc(CNC(=O)N(CCCl)N=O)c(N)n1,Potency,[2],inactive
same,Potency,[5],inactive
same,Potency,[6],inactive
same,Potency,[7],inactive
same,Potency,[3],inactive
same,outcome,[8],inactive
same,outcome,[9],inactive
Cn1cc(C2=C(c3cn(C4CCN(Cc5ccccn5)CC4)c4ccccc34)C(=O)NC2=O)c2ccccc21,Potency,[4],inactive
same,Potency,[2],inactive
same,Potency,[3],inactive
CCCN1CCC[C@@H]2Cc3nc(N)ncc3C[C@H]21,Potency,[2],inactive
same,Potency,[5],inactive
same,Potency,[6],inactive
same,Potency,[7],inactive
same,Potency,[3],inactive
same,outcome,[8],inactive
same,outcome,[9],inactive
COc1ccccc1N1CCNCC1,Potency,[2],inactive
same,Potency,[5],inactive
same,Potency,[6],inactive
same,Potency,[7],inactive
same,Potency,[3],inactive
same,outcome,[8],inactive
same,outcome,[9],inactive
N#CC(C#N)=Cc1ccc(O)c(O)c1,Potency,[2],inactive
same,Potency,[5],inactive
same,Potency,[6],inactive
same,Potency,[7],inactive
same,Potency,[3],inactive
same,outcome,[9],inactive
CN(C)CCc1ccc(O)cc1,Potency,[2],inactive
same,Potency,[3],inactive
COC[C@@H](NC(C)=O)C(=O)NCc1ccccc1,Potency,[2],inactive
same,Potency,[3],inactive
CCOP(=S)(OCC)Oc1cc(C)nc(C(C)C)n1,Potency,[2],inactive
same,Potency,[3],inactive
CC[N+](CC)(CC)CC,Potency,[2],inactive
same,Potency,[3],inactive
CC[N+]1(C)CCCC(OC(=O)C(O)(c2ccccc2)c2ccccc2)C1 (stereo not given),Potency,[2],inactive
same,Potency,[3],inactive
c1ccc2c(c1)OCC(C1=NCCN1)O2 (stereo not given),Potency,[2],inactive
same,Potency,[7],inactive
same,outcome,[8],inactive
same,outcome,[9],inactive
CC(C)CC(N(C)C)C1(c2ccc(Cl)cc2)CCC1 (stereo not given),Potency,[2],inactive
same,Potency,[3],inactive
C[C@]12C/C(=C/O)C(=O)C[C@@H]1CC[C@@H]1[C@@H]2CC[C@@]2(C)[C@H]1CC[C@]2(C)O,Potency,[2],inactive
same,Potency,[3],inactive
NCCc1cc(O)c(O)cc1O,Potency,[2],inactive
same,Potency,[3],inactive
c1ccc2c(c1)Nc1ccccc1S2,Potency,[2],inactive
same,Potency,[3],inactive
Oc1ccccc1-c1ccccc1,Potency,[2],inactive
same,Potency,[3],inactive
COc1ccc(C(=O)c2c(C)n(CCN3CCOCC3)c3ccccc23)cc1,Potency,[2],inactive and 5.8 µM (active)
same,Potency,[3],inactive
O=C(NC(O)C(Cl)(Cl)Cl)NC(O)C(Cl)(Cl)Cl (stereo not given),Potency,[2],inactive
same,Potency,[3],inactive
C=CCN1CC[C@]23c4c5ccc(O)c4O[C@H]2C(=O)CC[C@@]3(O)[C@H]1C5,Potency,[2],inactive
same,Potency,[3],inactive
FC(F)(F)c1cccc(C2=CCN(CCc3ccc4ccccc4c3)CC2)c1,Potency,[2],inactive
same,Potency,[3],inactive
CC(C)(N)Cc1ccc(Cl)cc1,Potency,[2],inactive
same,Potency,[3],inactive
Clc1cccc(N2CCNCC2)c1,Potency,[2],inactive
same,Potency,[3],inactive
N[C@@H]1C[C@H]1c1ccccc1,Potency,[2],inactive
same,Potency,[3],inactive
CC(=O)[C@H]1CC[C@H]2[C@@H]3CC[C@H]4C[C@](C)(O)CC[C@]4(C)[C@H]3CC[C@]12C,Potency,[2],inactive
same,Potency,[5],inactive
same,Potency,[7],inactive
same,Potency,[3],inactive
same,outcome,[8],inactive
same,outcome,[9],inactive
CC(C)=CCOc1c2occc2cc2ccc(=O)oc12,Potency,[2],inactive
same,Potency,[5],inactive
same,Potency,[6],inactive
same,Potency,[7],inactive
same,Potency,[3],inactive
same,outcome,[9],inactive
C#CCN(C)[C@H](C)Cc1ccccc1,Potency,[2],inactive
same,Potency,[3],inactive
Fc1ccc(C(OCCN2CCN(CCCc3ccccc3)CC2)c2ccc(F)cc2)cc1,Potency,[2],10.5 µM (active)
same,Potency,[6],inactive
same,Potency,[7],inactive
same,outcome,[8],inactive
same,outcome,[9],inactive
O=c1oc2ccccc2c(O)c1C(CC(O)c1ccc(-c2ccc(Br)cc2)cc1)c1ccccc1 (stereo not given),Potency,[2],inactive
same,Potency,[3],inactive
O=P1(NCCCl)OCCCN1CCCl (stereo not given),Potency,[2],10.5 µM (active)
same,Potency,[3],inactive
COc1ccc(Cc2nccc3cc(OC)c(OC)cc23)cc1OC,Potency,[2],880 nM (active) and inactive
same,Potency,[3],inactive
N[C@@H](Cc1ccc(Oc2cc(I)c(O)c(I)c2)c(I)c1)C(=O)O,Potency,[2],inactive
same,Potency,[3],inactive
Cc1cccc(C)c1NC1=NCCCS1,Potency,[2],inactive
same,Potency,[5],inactive
same,Potency,[7],inactive
same,Potency,[3],inactive
same,outcome,[8],inactive
same,outcome,[9],inactive
CN1CCN(C(=O)O[C@H]2c3nccnc3C(=O)N2c2ccc(Cl)cn2)CC1,Potency,[2],inactive
same,Potency,[3],inactive
COc1ccc(C(CN(C)C)C2(O)CCCCC2)cc1 (stereo not given),Potency,[2],inactive
same,Potency,[6],inactive
same,Potency,[3],inactive
NP(N)(=O)NC(=O)c1ccc(F)cc1,Potency,[2],inactive
same,Potency,[3],inactive
CC(O)(CS(=O)(=O)c1ccc(F)cc1)C(=O)Nc1ccc(C#N)c(C(F)(F)F)c1 (stereo not given),Potency,[2],inactive
same,Potency,[6],inactive
same,Potency,[7],inactive
same,Potency,[3],inactive
same,outcome,[8],inactive
same,outcome,[9],inactive
CC1NCCOC1c1ccccc1 (stereo not given),Potency,[2],inactive
same,Potency,[3],inactive
CC[C@@H](CO)NC(=O)[C@@H]1C=C2c3cccc4c3c(cn4C)C[C@H]2N(C)C1,Potency,[2],20.6 µM (active)
same,Potency,[5],inactive
same,Potency,[6],inactive
same,Potency,[7],inactive
same,outcome,[9],inactive
C[C@H]1O[C@@H](O[C@H]2[C@@H](O)C[C@H](O[C@H]3[C@@H](O)C[C@H](O[C@H]4CC[C@@]5(C)[C@H](CC[C@@H]6[C@@H]5CC[C@]5(C)[C@@H](C7=CC(=O)OC7)CC[C@]65O)C4)O[C@@H]3C)O[C@@H]2C)C[C@H](O)[C@@H]1O,Potency,[2],65.1 nM (active) and 76.9 nM (active)
same,Potency,[3],inactive
Oc1cc(Cl)ccc1Oc1ccc(Cl)cc1Cl,Potency,[2],inactive and 31.6 µM (active)
same,Potency,[3],inactive

# Reference: PubChem BioAssay (NCATS)
